GCN5L2 inh: inhibitors of human GCN5L2 histone acetyltransferase; Q92830; GCN5L2 HAT assay, ThioGlo1 CoA-SH fluorescence; Potency, µM (doses to about 58.9 µM), hits mostly inhibitors; actives 0.21% (n = 390,000); AID 504327
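Enzyme at 20nM final was mixed with library compounds for 15 min at room temperature. Peptide H3(1-25) at 75uM, acetyl-CoA at 70uM and ThioGlo1 at 50uM were then added. Plates were read immediately and after 20 min (Ex340nm/Em540nm).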
RECQ1 helicase: blocks DNA unwinding by human RECQ1; RECQ1 DNA unwinding, red fluorescence kinetic read; Potency, µM (titrated, usually from 57.3 µM), most hits filed as inhibitors; actives 0.54% (n = 240,000); further: nearly all actives have a fitted effect of over 30% in size
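RECQ1T1 50 nM; forked duplex (20 bp + 30-nt ss tails) 200 nM, ATP 2 mM final; pH 8.0, 2 mM MgCl2, 2.5 ug/ml poly(dI-dC); 15 min compound preincubation; discontinuous kinetic read over 2 h at RT.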
RGS4 inhibitor: human RGS4 inhibition; Transcreener GDP fluorescence polarization, RGS4-accelerated GTP hydrolysis; Potency, µM (series often up to 114 µM), hits mostly inhibitors; actives 0.039% (n = 390,000); AID 504845; further: nearly all actives have a fitted effect of over 75% in size
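MLSMR compounds (23 nl, pin-transferred) preincubated 10 min at room temperature with a 500nM (2x) first reagent, then RGS4 at 900nM (2x) plus Transcreener GDP mix added; fluorescence polarization (620/688 nm) read before and after 90 min at 30 °C.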
BLM helicase inh: inhibitors of human Bloom syndrome helicase BLM; recombinant BLM DNA unwinding, fluorescence dequenching; Potency, µM (doses to about 56.1 µM), hits mostly inhibitors; actives 0.2% (n = 350,000); AID 2528; further: nearly all actives have a fitted effect of over 35% in size
TDP1 inh: blocks human tyrosyl-DNA phosphodiesterase 1. recombinant TDP1, AlphaScreen DNA substrate cleavage. Potency, µM (doses to about 130 µM), most hits filed as inhibitors. actives 0.28% (n = 350,000). AID 485290; further: nearly all actives have a fitted effect of over 40% in size
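Compounds were preincubated with Tdp1 (1 nM final) for 15 min at room temperature before substrate (15 nM final) started a 5 min reaction; beads (10 ug/ml final) were then added for 10 min before AlphaScreen detection.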
APEX1 inh: APE1 (human) endonuclease inhibition; actives 0.35% (n = 350,000); P27695; Potency, µM (top dose mostly 65.8 µM), most hits filed as inhibitors; AID 2517; recombinant APE1, TAMRA/BHQ-2 abasic DNA cleavage fluorescence; further: nearly all actives have a fitted effect of over 55% in size
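Enzyme (0.75 nM final) and test compound are incubated 15 min at room temperature before adding 50 nM quenched THF abasic-site duplex. Cleavage dequenches TAMRA, followed at 525/598 nm over three reads one minute apart.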
Numbers stand for hits; . = inactive; ? = inconclusive; / = no result shown; ! = a repeat was not active. Most compounds without a hit are left out; they make up all but 0.87% or so of the library. The call rests on the fitted dose curve; in most records, active means well fitted curve in the direction sought with a large enough effect; inconclusive means small, poorly fitted or top-dose-only effect, or another doubt; inactive means no such curve, though single readings can be large; an effect the other way counts as inactive or inconclusive.

SMILES | GCN5L2 inh | RECQ1 helicase | RGS4 inhibitor | BLM helicase inh | TDP1 inh | APEX1 inh
COc1ccc(C(=O)N(Cc2ccco2)Cc2ccco2)c(O)c1 | / | / | / | / | . | /
Cc1ccc2nc3c(c(C(=O)O)c2c1)CCC3 | . | . | . | . | . | ?
Cc1c(C(=O)N/N=C/c2ccc(-c3ccccc3[N+](=O)[O-])o2)sc(N)c1C#N | . | . | ? | 7.94µM | / | .
CC(=O)c1cccc(OCC(=O)N(C)CC(=O)NCc2ccco2)c1 | . | / | . | / | 7.08µM | 9.47µM
CNc1ccc(Br)cc(C(=O)/C=C/c2ccc(OC)cc2OC)c1=O | . | . | ? | ? | / | .
O=C(COC(=O)/C=C/c1ccc(Br)o1)Nc1ccccc1F | . | . | / | . | 15.8µM | ?
NCCNCCN | . | 5.62µM | / | . | . | 3.55µM
c1ccc(-c2nnnn2-c2ccccc2)cc1 | . | / | . | . | / | .
CC[C@H](C)[C@H](NC(=O)[C@H](C)NC(=O)CNC(=O)[C@H](CCCCN)NC(=O)[C@H](CC(N)=O)NC(=O)[C@H](CO)NC(=O)CN)C(=O)N[C@H](C(=O)NCC(=O)N[C@@H](CC(C)C)C(=O)N[C@@H](CCSC)C(=O)O)[C@@H](C)CC | . | . | / | . | . | .
Cn1cc(C(=O)[C@@H]2CCc3[nH]cnc3C2)c2ccccc21 | . | / | / | . | / | /
Cc1ccc(CSc2nnc(SCC(=O)N/N=C/C=C/c3ccccc3[N+](=O)[O-])s2)cc1 | . | . | . | . | . | .
COc1ccccc1C1N=C(Nc2nc3ccccc3o2)NC2=C1C(=O)CC(C)(C)C2 (stereo not drawn) | / | / | . | / | . | /
Cc1ccc2c(c1)C1CC(C)(O2)N(c2cccc(C(=O)NC3CCN(Cc4ccccc4)CC3)c2)C(=O)N1 (stereo not drawn) | . | / | . | . | . | 23.8µM
O=S1(=O)N=C(Oc2ccccc2F)c2ccccc21 | / | / | / | / | . | /
O=C(O)CNS(=O)(=O)c1ccc2c(c1)CCCC2 | . | . | . | . | 50.1µM | .
O=C(O)c1ccc2c(c1)C(=O)N([C@H](Cc1ccccc1)C(=O)O)C2=O | . | . | / | . | . | .
COc1ccccc1C(=O)NNC(=O)C1CC=CCC1 (stereo not drawn) | ? | / | . | . | 35.5µM | .
O=c1c(O[C@H]2O[C@@H](CO)[C@H](O)[C@@H](O)[C@@H]2O)c(-c2ccc(O)cc2)oc2cc(O)cc(O)c12 | . | / | . | / | . | 21.2µM
CC(C)N1C(=O)S/C(=C/c2ccccc2OCc2ccc(C(=O)O)cc2)C1=O | . | . | . | . | . | .
N#Cc1ccc(NCCNCC(=O)N2N=CCC2C#N)nc1 (stereo not drawn) | . | . | / | . | . | .
COc1cccc(NS(=O)(=O)c2ccc3c(c2)CCC(=O)N3)c1 | / | / | / | / | . | /
O=C(N/N=C/C=C\c1ccco1)c1cccs1 | ? | . | ? | 17.8µM | . | .
O=C1/C(=C/c2cccc([N+](=O)[O-])c2)Oc2cc(O)ccc21 | . | / | . | . | / | .
CCN(CC)c1ccc(C(=C2C=CC(=[N+](CC)CC)C=C2)c2ccccc2)cc1 | ? | . | ? | . | . | .
Cc1ccc(OCC(=O)N(C)CC(=O)NCc2ccco2)c(Br)c1 | . | / | . | / | 31.6µM | ?
SMILES | GCN5L2 inh | RECQ1 helicase | RGS4 inhibitor | BLM helicase inh | TDP1 inh | APEX1 inh
CSc1nc(N)c2ncn([C@@H]3O[C@H](COP(=O)(O)OP(=O)(O)OP(=O)(O)O)[C@@H](O)[C@H]3O)c2n1 | . | . | 11.9µM! | / | . | .
Cc1ccc(CSc2nnc(SCC(=O)N/N=C/C=C/c3ccco3)s2)cc1 | . | . | . | ? | . | 35.5µM
CC(C)Cn1c(N)c(C(=O)COC(=O)C2Cc3ccccc3CN2S(C)(=O)=O)c(=O)n(C)c1=O (stereo not drawn) | . | / | . | / | 28.2µM | .
O=C(C1COc2ccccc2O1)N1CCCC1 (stereo not drawn) | . | . | . | . | . | .
O=C(COc1ccc(Cl)cc1Cl)NCc1ccco1 | . | . | . | . | . | .
O=C(N/N=C/c1c[nH]c2ccccc12)c1cc(-c2ccccc2)n[nH]1 | . | 25.1µM | . | . | . | .
Cc1cccc(NC(=O)CNC(=O)CCc2nc3sc4c(c3c(=O)[nH]2)CCCC4)c1C | ? | / | . | / | ? | 10.6µM
CCn1c(SCC(=O)NCc2ccco2)nnc1C(C)C | . | . | . | . | . | .
CCCCCCCCCCCCCCCC(=O)N[C@@H](COP(=O)(O)O)C(=O)O | 1.58µM | ? | ? | . | . | .
Cc1ccc(N2C(=O)C(CC(=O)Nc3ccccc3)N(CCC3=CCCCC3)C2=O)cc1 (stereo not drawn) | . | / | . | . | . | /
NCCN(Cc1ccc(Cl)c(Cl)c1)c1ccc(Br)cn1 | / | / | . | / | / | /
